Values joined by “and” are separate entries in the source; they are usually repeats but may differ in a detail not shown here. Identical values can stand only once. Results filed as inconclusive are left out. Active and inactive are the calls of the source. Unless noted, the call rests on the fitted dose curve; in most records, active means well fitted curve in the direction sought with a large enough effect in the repeat runs; inconclusive means weak or mixed curves; inactive means no such curve, though single readings can be large; an effect the other way counts as inactive or inconclusive.

Assay [1] in a line: qHTS assay for small molecule agonists of the p53 signaling pathway (AID 651631; calls by dose curve; further: nearly all actives have a fitted effect of over 15% in size). The method in brief: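 Testing took place in human colorectal HCT-116 cells with stable p53RE-driven beta-lactamase. After 16 h of compound exposure at 37 °C, a FRET substrate was added and fluorescence recorded 2 h later.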
Assay [2] in a line: qHTS assay for small molecule agonists of the p53 signaling pathway - cell viability (AID 651633; calls by dose curve; further: series mostly up to about 83 µM; nearly all actives have a fitted effect of over 30% in size). The method in brief:
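p53RE-bla cells were treated with compound for 16 hours at 37 C. Cytotoxicity was then measured as CellTiter-Glo luminescence after 30 min at room temperature.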
A general note: qHTS replaces the single test concentration by a dilution series.

The nature of assay [3]: qHTS assay for small molecules that induce genotoxicity in human embryonic kidney cells expressing luciferase-tagged ATAD5 - cell viability (AID 651634; calls by dose curve; further: nearly all actives have a fitted effect of over 25% in size; further: potency means the concentration at half of the fitted maximal effect). In outline:
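Viability read: CellTiter-Fluor fluorescence, 30 min at 37C. Cells: HEK293T, luciferase-tagged ATAD5. Exposure: 15.5 hr, 37C, 5% CO2, compound or DMSO vehicle.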

Assay [4] is described as follows: qHTS assay for small molecule disruptors of the mitochondrial membrane potential - cell viability (AID 720634; calls by dose curve;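 further: human HepG2 liver cancer cells; series mostly up to about 83 µM; nearly all actives have a fitted effect of over 20% in size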). In outline: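 HepG2, 1 hr compound, 37 C. ATP luminescence via CellTiter-Glo, 30 min RT, same well as m-MPI.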
The nature of assay [5]: qHTS assay for small molecule disruptors of the mitochondrial membrane potential (AID 720635). Further: potency means the concentration at half of the fitted maximal effect. In outline: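 HepG2 cells exposed to compound 1 hr at 37C, then Mito-MPS dye 30 min. Ratio read of aggregate (540/590 nm) versus monomer (490/535 nm) fluorescence.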
The nature of assay [6]: qHTS assay to test for compound auto fluorescence at 590 nm (red) in HepG2 cells (AID 720674). The method in brief: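 Fluorescence at 590 nm emission following 540 nm excitation was recorded from HepG2 wells one hour after compound transfer, with DMSO-only wells as vehicle and Rose Bengal sodium equivalency as the scale.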
A short description of assay [7]: qHTS assay to test for compound auto fluorescence at 535 nm (green) in HepG2 cells (AID 720675).
Assay [8] can be described thus: qHTS assay to test for compound auto fluorescence at 460 nm (blue) in HEK293 cells (AID 720678). In outline: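 Triamterene serves as the blue fluorophore standard. Compound signal at 405/460 nm is read in HEK293 wells (2,000 cells, 10% dialyzed FBS) after overnight treatment at 37C.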
A short description of assay [9]: qHTS assay to test for compound auto fluorescence at 590 nm (red) in HEK293 cells (AID 720679). The method in brief: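 We plated HEK293 cells in 10% dialyzed FBS medium, let them adhere for 4-5 hr, then added 23 nL compound. Overnight at 37C and 5% CO2 preceded fluorescence measurement at 540/590nm.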
A short description of assay [10]: qHTS assay for small molecules that induce genotoxicity in human embryonic kidney cells expressing luciferase-tagged ATAD5 (AID 651632). Further: nearly all actives have a fitted effect of over 15% in size. In outline: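 Luminescent reporter readout, HEK293T ATAD5-luc line: 16 hr drug exposure (37C, 5% CO2) followed by Amplite, 30 min RT.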

`NC(=O)NNc1ccccc1`: the Potency result in assay [1], in assay [2], in [3], in [4], in assay [5] and in [8] was “inactive” each time. The outcome in assay [6], in [7] and in [9] was inactive.

On to `CC(C)(C)C(=O)C1C(=O)c2ccccc2C1=O`, for which the Potency result in assay [10], in assay [4] and in assay [8] was “inactive” in each case. The Potency in assay [3] is 17.1 µM (active) and 7.7 µM (active); in [5] it was 10.8 µM (active) and 6.11 µM (active). Also, the result in assay [6] and in [7] was inactive.

Consider `O=C(O)c1ccc([N+](=O)[O-])cc1`, for which the Potency result in assay [1], in assay [3], in [4] and in assay [8] was “inactive” each time. Besides, the outcome in [6], in assay [7] and in [9] was inactive.

For the origin of these results see PubChem BioAssay (Tox21).
